# Data taken from PubChem BioAssay (Tox21).
# “And” between values parts separate entries of the source, which are not always exact repeats. Identical values can stand only once. Results filed as inconclusive are left out. A call without a number means that no potency is given here. Some compounds were tested as several samples or in several runs, with calls that do not always agree. The source made the active and inactive calls. Unless noted, calls follow the shape of the dose curve; as a rule, active = well fitted curve in the direction sought with a large enough effect in the repeat runs; inconclusive = weak or mixed curves; inactive = no such curve, though single readings can be large; an effect the other way counts as inactive or inconclusive.
# Experiments:
# [1] = Human pregnane X receptor (PXR) small molecule agonists, qHTS cell viability counter screen (AID 1346977); also: nearly all actives have a fitted effect of over 50% in size; also: potency is read from the fitted curve at half-maximal effect
# Method in brief: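 Viability counter screen: CellTiter-Fluor signal in PXR-Luc HepG2 cells, 24hr compound exposure, 37C, 5% CO2.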
# [2] = Caspase-3/7 induction in HepG2 cells by small molecules, qHTS assay (AID 1346978); also: nearly all actives have a fitted effect of over 15% in size; also: potency is read from the fitted curve at half-maximal effect
# Method in brief: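 Wild-type HepG2 cells, 2,000/well, settled 5 hr at 37 C and 5% CO2, then compound-treated for 17 hr; caspase-3/7 activity read by luminescent Caspase-Glo 3/7 after 30 min at room temperature.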
# [3] = Caspase-3/7 induction in CHO-K1 cells by small molecules, qHTS assay (AID 1346980); also: nearly all actives have a fitted effect of over 15% in size; also: potency is read from the fitted curve at half-maximal effect
# Method in brief: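 Wild-type CHO-K1 cells exposed to compounds for 17hr at 37 C, 5% CO2. Caspase-3/7 activity then measured by Caspase-Glo 3/7 luminescence after 30min at room temperature.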
# [4] = Caspase-3/7 induction in HepG2 cells by small molecules, qHTS cell viability counter screen (AID 1346981); also: nearly all actives have a fitted effect of over 30% in size; also: potency is read from the fitted curve at half-maximal effect; as to activity change, negative = cytotoxicity: series mostly up to about 92 µM
# Method in brief: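 Viability determined by CellTiter-Fluor fluorescence in HepG2 wells also used for the luminescent Caspase-Glo 3/7 read. Compounds were present for 16 hr at 37 C, 5% CO2 before reagent addition.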
# [5] = molecular target: Acetylcholinesterase (Homo sapiens) (UniProt P22303); experiment: Acetylcholinesterase (AChE) small molecule antagonists: colormetric cell-based qHTS assay (AID 1347395; calls by dose curve; also: nearly all actives have a fitted effect of over 30% in size)
# Method in brief: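 Homogeneous whole-cell format. SH-SY5Y cells seeded overnight, dosed with compound (30 min, 37 C, 5% CO2), then given DTNB/acetylthiocholine cocktail for 90 min at 37 C; colorimetric signal.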
# [6] = molecular target: Acetylcholinesterase (Homo sapiens) (UniProt P22303); experiment: Acetylcholinesterase (AChE) small molecule antagonists: enzyme-based qHTS assay (AID 1347397; calls by dose curve; also: nearly all actives have a fitted effect of over 55% in size); conditions: Potency: AChE enzyme activity inhibition
# Method in brief: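 Recombinant human AChE (50 mU/mL) preincubated with compound 30 min at room temperature; acetylthiocholine plus DTNB then added, and thiocholine formation read colorimetrically after 10 min at room temperature. DMSO served as vehicle control.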
# [7] = molecular target: Acetylcholinesterase (Homo sapiens) (UniProt P22303); experiment: Acetylcholinesterase (AChE) small molecule antagonists: fluorescence cell-based qHTS assay (AID 1347398; calls by dose curve; also: nearly all actives have a fitted effect of over 50% in size); conditions: Potency: AChE activity
# Method in brief: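 SH-SY5Y cells (2000/well), attached overnight, incubated with compound 30 min at 37 C. Acetylthiocholine plus Thiolite Green then added for 40 min at room temperature. Thiocholine fluorescence (Ex/Em 490/520 nm) reports cellular AChE activity.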
# [8] = molecular target: Acetylcholinesterase (Homo sapiens) (UniProt P22303); experiment: Acetylcholinesterase (AChE) small molecule antagonists: enzyme-based qHTS assay with human liver microsomes (AID 1347399; calls by dose curve; also: nearly all actives have a fitted effect of over 60% in size); conditions: Potency: qHTS inhibition
# Method in brief: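 Recombinant human AChE (50 mU/mL in the enzyme mix) and human liver microsomes (0.25 mg/mL final) were preincubated with compound and NADPH (0.25 mg/mL final) for 30 min at 37 C. Acetylthiocholine/DTNB was then added; thiocholine was read colorimetrically after 10 min at room temperature.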
# [9] = molecular target: Cytochrome P450 2C9 (Homo sapiens) (UniProt P11712); experiment: Cytochrome P450 Family 2 Subfamily C Member 9 (CYP2C9) small molecule antagonists: luciferase reporter qHTS assay (AID 1671198); also: nearly all actives have a fitted effect of over 50% in size; also: potency is read from the fitted curve at half-maximal effect; as to activity change, negative = inhibition: series mostly up to about 120 µM
# Method in brief: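 P450-Glo proluciferin substrate with CYP2C9 enzyme; 10 min RT preincubation, then NADPH regeneration 1 h at 37C; luciferin detection reagent 20 min RT, luminescence in relative luminescence units.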
# [10] = molecular target: Cytochrome P450 1A2 (Homo sapiens) (UniProt P05177); experiment: Cytochrome P450 Family 1 Subfamily A Member 2 (CYP1A2) small molecule antagonists: luciferase reporter qHTS assay (AID 1671199); also: nearly all actives have a fitted effect of over 50% in size; also: potency is read from the fitted curve at half-maximal effect; as to activity change, negative = inhibition: series mostly up to about 120 µM
# Method in brief: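 Enzymatic CYP1A2 assay, human, luminescent: 10 min compound–enzyme–substrate preincubation, 1 h NADPH-dependent turnover, 20 min detection step, room temperature throughout. Reduced light indicates lower CYP1A2 activity.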
# [11] = molecular target: Voltage-gated inwardly rectifying potassium channel KCNH2 (Homo sapiens) (UniProt Q12809); experiment: Human Ether-a-go-go-Related Gene (hERG) channel small molecule antagonists: fluorescence cell-based qHTS assay (AID 1671200)
# Method in brief: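 Thallium served as the potassium surrogate; its influx into dye-loaded U2OS cells carrying the channel was measured by fluorescence over 2 min.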
# [12] = molecular target: Cytochrome P450 3A4 (Homo sapiens) (UniProt P08684); experiment: Cytochrome P450 Family 3 Subfamily A Member 4 (CYP3A4) small molecule antagonists: luciferase reporter qHTS assay (AID 1671201); also: nearly all actives have a fitted effect of over 50% in size; also: potency is read from the fitted curve at half-maximal effect; as to activity change, negative = inhibition: series mostly up to about 120 µM
# Method in brief: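 Relative luminescence units after 20 min with luciferin detection reagent served as read-out. Beforehand, CYP3A4 turned over a proluciferin substrate for 1 h at room temperature with NADPH regeneration, following 10 min compound preincubation.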
# [13] = molecular target: Cytochrome P450 2D6 (Homo sapiens) (UniProt P10635); experiment: Cytochrome P450 Family 2 Subfamily D Member 6 (CYP2D6) small molecule antagonists: luciferase reporter qHTS assay (AID 1671196); also: nearly all actives have a fitted effect of over 50% in size; also: potency is read from the fitted curve at half-maximal effect; as to activity change, negative = inhibition: series mostly up to about 120 µM
# Method in brief: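 Each well received CYP2D6 with its proluciferin substrate and chemical, sat 10 min, then got NADPH regeneration solution for 1 h at room temperature. Luminescence in RLU served as the activity measure.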
# [14] = molecular target: Cytochrome P450 2C19 (Homo sapiens) (UniProt P33261); experiment: Cytochrome P450 Family 2 Subfamily C Member 19 (CYP2C19) small molecule antagonists: luciferase reporter qHTS assay (AID 1671197); also: nearly all actives have a fitted effect of over 65% in size; also: potency is read from the fitted curve at half-maximal effect; as to activity change, negative = inhibition: series mostly up to about 120 µM
# Method in brief: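 Compounds were tested on CYP2C19 activity via proluciferin conversion to luciferin. The 37C, 1 h reaction followed NADPH addition; detection reagent stopped it.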
# [15] = Caspase-3/7 induction in CHO-K1 cells by small molecules, qHTS cell viability counter screen (AID 1346979); also: nearly all actives have a fitted effect of over 35% in size
# Method in brief: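 Viability readout by fluorescence (CellTiter-Fluor) on wild-type CHO-K1 cells exposed for 16hr at 37C and 5% CO2 to compounds delivered in DMSO; reagent incubated 1hr before reading.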
# [16] = molecular target: Nuclear receptor subfamily 1 group I member 2 (Homo sapiens) (UniProt O75469); experiment: Human pregnane X receptor (PXR) small molecule agonists, qHTS assay (AID 1346982); also: nearly all actives have a fitted effect of over 35% in size; also: potency is read from the fitted curve at half-maximal effect
# Method in brief: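 Compound-induced hPXR transactivation of a CYP3A4 luciferase reporter was scored in HepG2 PXR-Luc cells over 24 hr at 37 C, 5% CO2, by luminescence.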
# Nuclear receptor subfamily 1 group I member 2 (Homo sapiens), sequence (O75469 whole entry, looked up): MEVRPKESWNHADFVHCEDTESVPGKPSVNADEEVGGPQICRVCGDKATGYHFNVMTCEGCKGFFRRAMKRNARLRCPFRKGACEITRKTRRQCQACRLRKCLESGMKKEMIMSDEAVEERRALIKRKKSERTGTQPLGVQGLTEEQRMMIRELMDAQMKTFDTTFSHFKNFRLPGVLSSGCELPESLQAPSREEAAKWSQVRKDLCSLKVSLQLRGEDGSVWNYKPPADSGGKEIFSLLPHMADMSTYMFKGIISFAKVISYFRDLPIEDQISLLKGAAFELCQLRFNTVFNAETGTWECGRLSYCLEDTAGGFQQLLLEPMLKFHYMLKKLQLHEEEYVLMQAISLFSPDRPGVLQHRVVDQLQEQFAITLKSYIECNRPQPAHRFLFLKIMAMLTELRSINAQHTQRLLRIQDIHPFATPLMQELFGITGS
# Cytochrome P450 1A2 (Homo sapiens), sequence (P05177 whole entry, looked up): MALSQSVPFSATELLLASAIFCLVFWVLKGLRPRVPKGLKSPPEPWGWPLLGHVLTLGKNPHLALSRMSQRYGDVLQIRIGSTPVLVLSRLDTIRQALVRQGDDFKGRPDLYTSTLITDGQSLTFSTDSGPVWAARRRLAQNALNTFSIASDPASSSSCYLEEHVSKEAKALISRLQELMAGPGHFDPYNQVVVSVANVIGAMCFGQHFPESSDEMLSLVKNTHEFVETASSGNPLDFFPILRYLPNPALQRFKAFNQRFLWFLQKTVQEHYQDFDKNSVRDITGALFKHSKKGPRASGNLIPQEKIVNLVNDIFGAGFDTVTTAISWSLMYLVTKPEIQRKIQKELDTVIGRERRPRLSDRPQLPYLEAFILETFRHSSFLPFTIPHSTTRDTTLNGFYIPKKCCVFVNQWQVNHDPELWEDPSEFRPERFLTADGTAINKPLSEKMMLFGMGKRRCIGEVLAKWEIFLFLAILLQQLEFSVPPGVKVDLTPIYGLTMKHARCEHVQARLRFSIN
# Acetylcholinesterase (Homo sapiens), sequence (P22303 whole entry, looked up): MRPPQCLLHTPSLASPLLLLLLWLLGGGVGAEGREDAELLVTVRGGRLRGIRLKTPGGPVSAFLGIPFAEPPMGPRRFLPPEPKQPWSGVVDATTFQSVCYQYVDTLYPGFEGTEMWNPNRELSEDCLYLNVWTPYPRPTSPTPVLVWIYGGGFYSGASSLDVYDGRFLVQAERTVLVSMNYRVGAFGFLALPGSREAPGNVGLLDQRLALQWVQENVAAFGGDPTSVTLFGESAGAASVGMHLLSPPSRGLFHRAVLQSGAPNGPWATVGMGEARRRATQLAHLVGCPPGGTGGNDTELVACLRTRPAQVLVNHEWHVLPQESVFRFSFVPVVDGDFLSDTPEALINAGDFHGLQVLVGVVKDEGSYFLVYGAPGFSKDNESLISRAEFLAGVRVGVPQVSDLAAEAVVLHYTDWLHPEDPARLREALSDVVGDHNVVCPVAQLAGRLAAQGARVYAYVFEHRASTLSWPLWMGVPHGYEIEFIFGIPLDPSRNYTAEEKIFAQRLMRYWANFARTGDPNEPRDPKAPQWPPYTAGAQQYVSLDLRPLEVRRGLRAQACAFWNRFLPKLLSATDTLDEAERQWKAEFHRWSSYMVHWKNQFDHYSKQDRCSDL
# Voltage-gated inwardly rectifying potassium channel KCNH2 (Homo sapiens), sequence (Q12809 whole entry, looked up): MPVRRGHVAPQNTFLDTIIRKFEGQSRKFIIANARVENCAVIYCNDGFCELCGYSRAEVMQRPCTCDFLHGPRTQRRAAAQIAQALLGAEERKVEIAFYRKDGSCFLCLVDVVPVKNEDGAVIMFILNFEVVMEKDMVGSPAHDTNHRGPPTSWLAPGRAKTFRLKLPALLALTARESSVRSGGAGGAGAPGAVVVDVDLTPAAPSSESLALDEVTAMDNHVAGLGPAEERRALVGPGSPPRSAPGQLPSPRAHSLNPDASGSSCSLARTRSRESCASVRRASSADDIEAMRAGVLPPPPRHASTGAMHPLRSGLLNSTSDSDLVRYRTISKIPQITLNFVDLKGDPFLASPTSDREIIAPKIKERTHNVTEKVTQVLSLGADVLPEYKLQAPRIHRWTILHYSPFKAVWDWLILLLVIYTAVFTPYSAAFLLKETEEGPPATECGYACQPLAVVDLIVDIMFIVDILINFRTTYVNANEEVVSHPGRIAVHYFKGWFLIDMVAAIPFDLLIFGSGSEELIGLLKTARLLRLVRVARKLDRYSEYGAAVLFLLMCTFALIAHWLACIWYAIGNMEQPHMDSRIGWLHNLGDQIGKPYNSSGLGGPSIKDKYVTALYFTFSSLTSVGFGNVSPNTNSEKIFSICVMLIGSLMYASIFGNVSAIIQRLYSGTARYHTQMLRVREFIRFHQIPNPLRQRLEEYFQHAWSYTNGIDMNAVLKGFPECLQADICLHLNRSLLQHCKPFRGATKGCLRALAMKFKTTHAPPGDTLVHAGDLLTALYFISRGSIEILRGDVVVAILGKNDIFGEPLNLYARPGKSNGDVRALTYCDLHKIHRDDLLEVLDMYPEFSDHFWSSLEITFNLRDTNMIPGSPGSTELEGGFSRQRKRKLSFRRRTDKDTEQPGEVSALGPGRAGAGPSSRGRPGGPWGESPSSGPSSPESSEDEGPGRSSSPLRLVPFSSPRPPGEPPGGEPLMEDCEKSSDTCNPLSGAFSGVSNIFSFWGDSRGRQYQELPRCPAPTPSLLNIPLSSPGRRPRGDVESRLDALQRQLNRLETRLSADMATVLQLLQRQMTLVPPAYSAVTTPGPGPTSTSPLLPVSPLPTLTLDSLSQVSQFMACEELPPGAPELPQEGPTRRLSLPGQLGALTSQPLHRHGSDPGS
# Cytochrome P450 2C9 (Homo sapiens), sequence (P11712 whole entry, looked up): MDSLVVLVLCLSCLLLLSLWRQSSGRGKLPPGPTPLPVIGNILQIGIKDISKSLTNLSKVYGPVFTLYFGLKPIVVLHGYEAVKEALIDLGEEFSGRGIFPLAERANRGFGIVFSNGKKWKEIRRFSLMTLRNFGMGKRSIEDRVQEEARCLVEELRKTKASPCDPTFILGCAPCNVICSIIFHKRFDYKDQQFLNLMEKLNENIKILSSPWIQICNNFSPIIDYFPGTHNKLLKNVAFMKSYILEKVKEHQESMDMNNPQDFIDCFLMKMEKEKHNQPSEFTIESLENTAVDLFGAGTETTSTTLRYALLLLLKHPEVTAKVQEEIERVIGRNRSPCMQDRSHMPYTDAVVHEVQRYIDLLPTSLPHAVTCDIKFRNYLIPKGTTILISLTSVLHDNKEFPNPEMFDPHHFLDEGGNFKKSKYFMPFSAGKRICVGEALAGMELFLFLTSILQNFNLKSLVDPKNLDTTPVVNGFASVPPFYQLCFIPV
# Cytochrome P450 2D6 (Homo sapiens), sequence (P10635 whole entry, looked up): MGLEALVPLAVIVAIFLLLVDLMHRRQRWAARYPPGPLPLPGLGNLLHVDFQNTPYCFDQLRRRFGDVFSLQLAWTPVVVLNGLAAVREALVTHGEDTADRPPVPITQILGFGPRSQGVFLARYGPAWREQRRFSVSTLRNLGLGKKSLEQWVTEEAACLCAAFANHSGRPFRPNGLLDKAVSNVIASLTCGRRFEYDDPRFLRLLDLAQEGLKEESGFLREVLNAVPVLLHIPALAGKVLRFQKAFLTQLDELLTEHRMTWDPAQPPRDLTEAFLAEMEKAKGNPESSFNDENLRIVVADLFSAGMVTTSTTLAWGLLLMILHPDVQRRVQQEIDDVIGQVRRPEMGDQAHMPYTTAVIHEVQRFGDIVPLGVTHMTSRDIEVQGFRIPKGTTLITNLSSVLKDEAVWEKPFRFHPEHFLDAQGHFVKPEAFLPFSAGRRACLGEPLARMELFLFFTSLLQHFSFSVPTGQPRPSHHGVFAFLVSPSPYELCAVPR
# Cytochrome P450 2C19 (Homo sapiens), sequence (P33261 whole entry, looked up): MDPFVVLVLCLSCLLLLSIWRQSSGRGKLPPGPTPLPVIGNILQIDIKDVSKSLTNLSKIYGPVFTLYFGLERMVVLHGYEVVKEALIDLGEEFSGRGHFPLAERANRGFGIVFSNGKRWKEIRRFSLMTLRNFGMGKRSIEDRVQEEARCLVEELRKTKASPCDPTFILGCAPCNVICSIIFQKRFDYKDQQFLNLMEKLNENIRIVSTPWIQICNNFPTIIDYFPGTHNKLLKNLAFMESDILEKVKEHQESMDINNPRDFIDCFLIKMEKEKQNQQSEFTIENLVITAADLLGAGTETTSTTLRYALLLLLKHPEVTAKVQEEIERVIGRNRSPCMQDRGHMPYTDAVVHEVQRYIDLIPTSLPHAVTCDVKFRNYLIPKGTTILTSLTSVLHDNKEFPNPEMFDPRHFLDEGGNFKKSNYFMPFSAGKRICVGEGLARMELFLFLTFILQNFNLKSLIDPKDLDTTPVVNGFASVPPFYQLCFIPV
# Cytochrome P450 3A4 (Homo sapiens), sequence (P08684 whole entry, looked up): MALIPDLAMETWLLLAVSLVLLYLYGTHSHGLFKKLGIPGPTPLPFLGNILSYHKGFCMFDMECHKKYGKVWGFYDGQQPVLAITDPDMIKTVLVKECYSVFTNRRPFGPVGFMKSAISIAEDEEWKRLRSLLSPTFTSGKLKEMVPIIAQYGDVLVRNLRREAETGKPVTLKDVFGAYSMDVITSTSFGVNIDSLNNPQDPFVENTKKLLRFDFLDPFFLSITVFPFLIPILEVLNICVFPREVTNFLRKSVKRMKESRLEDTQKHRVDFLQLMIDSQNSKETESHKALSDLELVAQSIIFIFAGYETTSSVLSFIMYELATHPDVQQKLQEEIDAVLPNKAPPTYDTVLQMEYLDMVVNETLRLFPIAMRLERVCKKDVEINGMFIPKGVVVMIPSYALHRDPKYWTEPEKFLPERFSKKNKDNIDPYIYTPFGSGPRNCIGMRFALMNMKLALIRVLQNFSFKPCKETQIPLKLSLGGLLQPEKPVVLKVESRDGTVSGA
smiles,measurement,setting,value
CCC1(CC)C(=O)N=C(O)NC1=O,Potency,[1],inactive
same,Potency,[2],inactive
same,Potency,[3],inactive
same,Potency,[4],inactive
same,Potency,[5],inactive
same,Potency,[6],inactive
same,Potency,[7],inactive
same,Potency,[8],inactive
same,Potency,[9],inactive
same,Potency,[10],inactive
same,Potency,[11],inactive
same,Potency,[12],inactive
[Cl-].[Cl-].[Cl-].[Yb+3],Potency,[1],inactive
same,Potency,[2],inactive
same,Potency,[3],inactive
same,Potency,[4],inactive
same,Potency,[11],inactive
CC[C@H](C)[C@H]1O[C@]2(C=C[C@@H]1C)C[C@@H]1C[C@@H](C/C=C(\C)[C@@H](O[C@H]3C[C@H](OC)[C@@H](O[C@H]4C[C@H](OC)[C@@H](NC)[C@H](C)O4)[C@H](C)O3)[C@@H](C)/C=C/C=C3\CO[C@@H]4[C@H](O)C(C)=C[C@@H](C(=O)O1)[C@]34O)O2,Potency,[1],6.86 µM (active)
same,Potency,[2],17.2 µM (active)
same,Potency,[3],6.11 µM (active)
same,Potency,[4],15.4 µM (active)
same,Potency,[5],inactive
same,Potency,[6],inactive
same,Potency,[7],inactive
same,Potency,[8],inactive
same,Potency,[13],63.3 µM (active)
same,Potency,[14],35.6 µM (active)
same,Potency,[10],35.6 µM (active)
same,Potency,[11],inactive
same,Potency,[12],1.59 µM (active)
C1=CCC=C1,Potency,[1],inactive
same,Potency,[15],inactive
same,Potency,[3],inactive
same,Potency,[4],inactive
same,Potency,[11],inactive
CCCCC/C=C\C/C=C\C/C=C\C/C=C\CCCC(=O)NCC(=O)O,Potency,[1],inactive
same,Potency,[2],inactive
same,Potency,[4],inactive
same,Potency,[16],inactive
same,Potency,[5],inactive
same,Potency,[6],inactive
same,Potency,[7],inactive
same,Potency,[8],inactive
same,Potency,[13],15.5 µM (active)
same,Potency,[14],inactive
same,Potency,[9],13.8 µM (active)
same,Potency,[10],inactive
same,Potency,[11],inactive
same,Potency,[12],inactive
CCC(C)Nc1c([N+](=O)[O-])cc(C(C)(C)C)cc1[N+](=O)[O-] (stereo not given),Potency,[1],inactive
same,Potency,[2],inactive
same,Potency,[3],inactive
same,Potency,[4],inactive
same,Potency,[16],24.3 µM (active)
same,Potency,[5],inactive
same,Potency,[8],inactive
same,Potency,[14],25.2 µM (active)
same,Potency,[9],35.6 µM (active)
same,Potency,[10],31.7 µM (active)
same,Potency,[12],inactive
COP(=O)(OC)O/C(=C\Cl)c1cc(Cl)c(Cl)cc1Cl,Potency,[1],inactive
same,Potency,[2],inactive
same,Potency,[3],inactive
same,Potency,[4],inactive
same,Potency,[8],inactive
same,Potency,[14],5.03 µM (active)
same,Potency,[9],44.8 µM (active)
same,Potency,[11],inactive
same,Potency,[12],inactive
Clc1c(Cl)c(Cl)c(Cl)c(Cl)c1Cl,caspase activation,[2],-1.49% [at 8.39 µM] (inactive)
same,"activity change, negative = cytotoxicity",[15],0.636% [at 8.39 µM] (inactive)
same,caspase-3/7 activation,[3],0.528% [at 8.39 µM] (inactive)
same,"activity change, negative = cytotoxicity",[4],-1.11% [at 8.39 µM] (inactive)
same,activation,[16],-14.4% [at 8.39 µM] (inactive)
same,"activity, negative = inhibition",[5],-1.38% [at 10.5 µM] (inactive)
same,"activity change, negative = inhibition",[6],-1.5% [at 10.5 µM] (inactive)
same,"activity change, negative = inhibition",[7],3.1% [at 10.5 µM] (inactive)
same,"activity change, negative = inhibition",[8],0% [at 10.5 µM] (inactive)
same,"activity change, negative = inhibition",[13],-7.24% [at 10.5 µM] (inactive)
same,"activity change, negative = inhibition",[14],17.2% [at 10.5 µM] (inactive)
same,"activity change, negative = inhibition",[9],-2.13% [at 10.5 µM] (inactive)
same,"activity change, negative = inhibition",[10],-10.9% [at 10.5 µM] (inactive)
same,"activity change, negative = inhibition",[11],10.1% [at 6.97 µM] (inactive)
same,"activity change, negative = inhibition",[12],4.21% [at 10.5 µM] (inactive)
ClC1=C(Cl)[C@]2(Cl)[C@H]3[C@H]([C@@H]4C=C[C@H]3C4)[C@@]1(Cl)C2(Cl)Cl,Potency,[1],inactive
same,Potency,[2],inactive
same,Potency,[4],inactive
same,Potency,[16],34.3 µM (active) and inactive
same,Potency,[5],inactive
same,Potency,[7],inactive
same,Potency,[8],inactive
same,Potency,[13],35.5 µM (active) and inactive
same,Potency,[14],inactive and 35.6 µM (active)
same,Potency,[10],inactive
same,Potency,[12],252 nM (active) and 399 nM (active)
